# Results reported in PubChem BioAssay AID740 (SRMLSC, 2007).
# The campaign covered roughly 96,000 compounds. About 65 (0.07%) were called active. The sample holds actives, similar compounds and a random draw of the others, so the mix is not that of the screen. Values without a mark were called inactive. No stated cut-off is given here; in the data, active means inhibition above about 25%; inactive means the rest.
# Assay: unspecified inhibition readout at 50 µM (AID 740)
# Details: unspecified screen; hits give high values
row,Structure (SMILES),inhibition
1,COc1ccc(CCN(Cc2cc3cc(C)c(C)cc3nc2Cl)C(=O)C2CC2)cc1,inactive
2,COCCNC(=O)C(c1ccccc1C)N(CCOC)C(=O)Cn1nnc2ccccc21 (stereo unspecified),1.03%
3,C=CCSc1nnc(-c2cccnc2)o1,33.1% (active)
4,COC(=O)CC(NC(=O)c1ccco1)c1ccc(C(C)C)cc1 (stereo unspecified),inactive
5,CCC(C)NC(=O)Cn1nc([N+](=O)[O-])c(Cl)c1C (stereo unspecified),0.92%
6,CC1CC(C)CN(C(=O)COc2ccc(-c3nnco3)cc2)C1 (stereo unspecified),inactive
7,Cc1c(NS(=O)(=O)c2ccc3c(c2)OCCO3)cccc1-c1nc2cccnc2s1,inactive
8,O=c1[nH]c2cccnc2n1Cc1ccco1,1.89%
9,O=C(Nc1ccccc1)N1CCn2c1nc1ccccc12,1.31%
10,Cc1ccc(NC(=O)C2=C(O)c3ccccc3N(C)S2(=O)=O)cc1,inactive
11,COc1cc2[nH]c(=O)n(CCC(=O)NC3CCCC3)c(=O)c2cc1OC,0.82%
12,O=C(NC1CCCC1)C1(c2ccccc2)CCN(S(=O)(=O)c2ccccc2)CC1,1.06%
13,Cc1sc2nc3ccc(NCc4ccco4)nn3c(=O)c2c1C,3.95%
14,COC(=O)c1ccc2ccn(CC(=O)NC(C)C)c2c1,inactive
15,Cc1ccc2nc(SCC(=O)Nc3c(C)n(C)n(-c4ccccc4)c3=O)[nH]c2c1,inactive
16,CCOC(=O)CN(C(=O)Cn1nnc2ccccc21)C(C(=O)NCCOC)c1ccccc1 (stereo unspecified),inactive
17,CC(=O)Nc1ccc(Nc2ncnc3c2cnn3-c2ccccc2)cc1,38.2% (active)
18,O=C(O)c1ccc(CN2C(=O)CSC2=S)cc1,inactive
19,Cc1ccn2c(NC(=O)c3ccccc3)c(-c3cccs3)nc2c1,inactive
20,S=C(Nc1ccccc1)N1CCn2c1nc1ccccc12,69.1% (active)
21,COCCSc1ccccc1C(=O)N1CCOCC1,inactive
22,Cc1noc(C)c1CSc1nc2sc(C)c(C)c2c(=O)n1-c1ccccc1,6.13%

row,Structure (SMILES),inhibition
1,Cc1cc(C)n(-c2nc(SCCN(C)C)c3c4c(sc3n2)CCCC4)n1,inactive
2,Cc1ccc(NC(=O)NCCCN2CCCC2=O)cc1,1.44%
3,CCOc1ccc(NC(=O)NCCCN2CCCC2)cc1,0.93%
4,CCN1CCN(CC(O)COc2ccc(C(C)=O)cc2)CC1 (stereo unspecified),0.4%
5,Nc1nc(Nc2cccc(C(F)(F)F)c2)nc(C(F)(F)F)n1,inactive
6,O=C(CSc1ccc2nnc(-c3ccncc3)n2n1)NCc1ccco1,28.9% (active)
7,COc1cccc(-c2nc(CS(=O)(=O)CC(=O)N3CCc4ccccc43)c(C)o2)c1,inactive
8,Cc1ccc(/C=C/C(=O)c2c(C)cc(C)[nH]c2=O)cc1,35.2% (active)
9,CCS(=O)(=O)c1ccc2oc(SCC(=O)NCCC3=CCCCC3)nc2c1,10.4%
10,O=c1[nH]nc(Sc2ncnc3sccc23)n1CCc1ccccc1,9.99%
11,O=C(Nc1cccc(O)c1)c1noc2c1CCc1ccccc1-2,66.5% (active)
12,Cc1nc2nc(-c3ccc(Cl)cc3)[nH]n2c(=O)c1Cc1ccccc1,2.76%
13,COc1ccc(-c2noc(CCN3C(=O)c4ccccc4C3=O)n2)cc1OC,0.08%
14,COc1ccc(C(=O)CSc2nc(C)cc(=O)[nH]2)cc1,inactive
15,O=C(c1cnn2c(C(F)(F)F)cc(-c3ccccc3)nc12)N1CCC2(CC1)OCCO2,1.61%
16,CN1c2ccsc2C(O)=C(C(=S)Nc2ccccc2)S1(=O)=O,64.3% (active)
17,O=C(CN1CCN(c2ncccn2)CC1)NCCC1=CCCCC1,50.1% (active)
18,Cn1ccnc1SC(=O)N1c2ccccc2Sc2ccccc21,inactive
19,CC#CCCC(=O)N1C=Cc2ccccc2C1C#N (stereo unspecified),inactive
20,CC1(C)Cc2c(c(N3CCOCC3)nc3sc4c(NN)ncnc4c23)CS1,27.3% (active)
21,COC(=O)C(C(=O)OC)C(C[N+](=O)[O-])c1ccc(OC)cc1 (stereo unspecified),inactive
22,COc1ccccc1Cn1c(=O)c2ccccc2n2c(SCc3csc(C)n3)nnc12,0.93%

row,Structure (SMILES),inhibition
1,CCOc1ccc(NCc2nnc(SCC(=O)Nc3cc(C)on3)n2-c2ccc(OC)cc2)cc1,inactive
2,CCOC(=O)c1cnc(SCC(=O)N2CCc3ccccc32)nc1N,inactive
3,O=C(Nc1ccccc1-c1ccccc1)c1ccco1,0.36%
4,CCc1c(C)[nH]c2nc3ccccc3n2c1=O,1.48%
5,NS(=O)(=O)c1ccc(CCNC(=O)[C@@H]2CCCN2S(=O)(=O)c2ccccc2F)cc1,0.35%
6,CC(C)(C)c1ccc(OCCn2ccccc2=O)cc1,25.3% (active)
7,O=c1[nH]c2cccnc2n1Cc1ccccc1,88.8% (active)
8,Cc1nc(C)c(C(=O)C2=C(O)C(=O)N(CCN(C)C)C2c2ccccc2)s1 (stereo unspecified),0.19%
9,COC(=O)c1nc(-c2ccc(C)cc2)oc1N(C)C,inactive
10,Cc1cc2oc(C(=O)Nc3cccnc3)c(C)c2cc1C,inactive
11,CCC(NS(=O)(=O)c1ccc(OC)cc1)C(=O)NCCC1=CCCCC1 (stereo unspecified),0.42%
12,Clc1ccc(Nc2ncnc3c2cnn3-c2ccccc2)cc1,inactive
13,CC(c1ccco1)N(C(=O)COc1ccc(Cl)cc1Cl)c1ccccn1 (stereo unspecified),39.3% (active)
14,C=CCN(c1ccc(C(=O)N2CCCC2)cc1)S(C)(=O)=O,inactive
15,Cc1cc(NS(=O)(=O)c2ccc(NC(=O)c3cc(-c4cccnc4)nc4ccc(Cl)cc34)cc2)no1,2.18%
16,Clc1cccc(CSc2nnc([C@@H]3CCCN3)o2)c1,inactive
17,COc1cccc(NS(=O)(=O)c2ccc3[nH]cc(C(=O)NCCC(C)C)c(=O)c3c2)c1,1.2%
18,CCC1CCCCN1C(=O)Nc1cccc(NC(=O)N2CCCCC2CC)c1 (stereo unspecified),31.9% (active)
19,CS(=O)(=O)c1nc(-c2ccccc2)cc(C(F)(F)F)n1,inactive
20,O=C(c1cnn2c(C(F)(F)F)cc(-c3ccc(Br)cc3)nc12)N1CCOCC1,1.01%
21,CC(=O)Nc1sc(C)c(C)c1C(=O)OC1CCOC1=O (stereo unspecified),inactive
22,COc1c(C(C)C)cc(NC(C)=O)cc1C(C)C,87.4% (active)

row,Structure (SMILES),inhibition
1,Cc1cccc(NC(=O)C2CC(=O)OC23CCCCC3)c1 (stereo unspecified),41.1% (active)
2,CCOC(=O)C1C(=O)NC(c2ccccc2)=NC1c1ccc(C(C)C)cc1 (stereo unspecified),1.01%
3,CCS(=O)(=O)Nc1cccc(-c2nc3cccnc3s2)c1C,28.6% (active)
4,COc1ccc(NC(=O)CCN2CCCCCC2)c(OC)c1,0.25%
5,COc1ccccc1NC(=O)c1cc(C(=O)O)ccc1C(=O)O,inactive
6,COCCN1C(=O)C(CC(=O)Nc2ccc(C(=O)O)cc2)SC1=Nc1ccccc1 (stereo unspecified),0.58%
7,Cc1ccc(NC(=S)C2=C(O)c3ccccc3N(C)S2(=O)=O)cc1,9.88%
8,COc1ccc(C2NC(=O)NC3=C2CCc2ccccc23)cc1 (stereo unspecified),66.1% (active)
9,Cc1cc(C)c(C(=O)/C=C/c2ccc(C(C)C)cc2)c(=O)[nH]1,1.62%
10,O=C(CN1CCN(C2CCCCC2)CC1)NCCC1=CCCCC1,inactive
11,Cc1nnc(SC(=O)N2c3ccccc3Sc3ccccc32)s1,30% (active)
12,Nc1nc(-c2ccco2)nn1C(=O)c1ccc(Cl)cc1,0.07%
13,O=C(O)c1cccc(COCC(F)(F)C(F)F)c1,inactive
14,CCCCOc1cccc(NC(=O)CSc2nccn2C)c1,inactive
15,Cc1cc(C)n(S(=O)(=O)Cc2ccccc2)n1,0.57%
16,COc1ccc(-c2cc(C(F)(F)F)nc(SCCC(=O)Nc3cc(C)on3)n2)cc1,inactive
17,CCCCCn1c(=O)c(C(=O)Nc2c(C)n(C)n(-c3ccccc3)c2=O)c(O)c2ccccc21,34.4% (active)
18,Nc1nc(SCc2ccccc2)[nH]c(=O)c1-c1ccccc1,inactive
19,CN(C)CCNc1ncnc2c1sc1nc(N3CCOCC3)c3c(c12)CC(C)(C)SC3,inactive
20,CCOC(=O)/C=C1\SCC(=O)N1CC(=O)NC(C)C,0.15%
21,COc1ccc(OC)c(-n2c(SCC(N)=O)nnc2-c2c[nH]c3ccccc23)c1,1.03%
22,Cc1ccccc1NC(=O)c1ccc(NC(=O)c2ccco2)cc1,inactive

row,Structure (SMILES),inhibition
1,CN1c2ccccc2C(O)=C(C(=O)Nc2ccccc2)S1(=O)=O,inactive
2,O=C(NCc1ccco1)c1cc(S(=O)(=O)N2CCOCC2)ccc1Cl,0.08%
3,c1ccc(CSc2nnnn2-c2cccc3ccccc23)nc1,3.06%
4,COc1ccc(NC(=O)N2CCn3c2nc2ccccc23)cc1,1.52%
5,CCNc1nnc(-c2ccccc2OC)s1,inactive
6,CC(C)CC(c1nnnn1C(C)(C)C)N1CCN(C2CCCC2)CC1 (stereo unspecified),0.26%
7,O=C(c1cc(-c2ccc(Cl)cc2)n(-c2cc(Cl)ccc2Cl)n1)N1CCOCC1,2.27%
8,CC(=O)Nc1ccc(Nc2ncnc3c2cnn3-c2cccc(C)c2)cc1,0.1%
9,COc1ccccc1Cn1c(=O)c2ccccc2n2c(Sc3ncnc4sccc34)nnc12,65.1% (active)
10,CN1CCN(S(=O)(=O)c2ccc(NC(=O)Cc3cccs3)cc2)CC1,inactive
11,c1ccc(NC2=Nc3ccccc3CS2)cc1,0.05%
12,COc1ccc(C(=O)C(CN2CCCC2)c2ccccc2)cc1 (stereo unspecified),8.35%
13,CCN(CC)c1ccc(NC(=O)c2cc(Cl)ccc2OC)cc1,inactive
14,CCOC(=O)CC(=O)CSc1nnc2sc3ccccc3n12,6.25%
15,Cc1ccccc1N(CC(=O)NC1CCCC1)C(=O)c1oc(C(C)(C)C)cc1C,2.02%
16,Cc1cc(C)n(CC(O)Cn2c(C)c(C)c3ccccc32)n1 (stereo unspecified),0.73%
17,CCn1c(SCc2nc(-c3ccccc3)no2)nnc1-c1cccs1,0.11%
18,CCc1nnc(NC(=O)CSc2nnc(CNc3ccc(F)cc3)n2C2CCCCC2)s1,inactive
